RORg inh: blocks mouse ROR gamma transcriptional activity; Drosophila S2 Gal4-RORgamma UAS-luciferase reporter, 20 h; Potency, µM (series often up to 53.6 µM), for the others: top-dose activity change, negative = inhibition, actives largely listed as inhibitors; actives 5.4% (n = 310,000); AID 2551; further: nearly all actives have a fitted effect of over 60% in size
Target sequence (P51450 whole entry, looked up, the tested form may be a part): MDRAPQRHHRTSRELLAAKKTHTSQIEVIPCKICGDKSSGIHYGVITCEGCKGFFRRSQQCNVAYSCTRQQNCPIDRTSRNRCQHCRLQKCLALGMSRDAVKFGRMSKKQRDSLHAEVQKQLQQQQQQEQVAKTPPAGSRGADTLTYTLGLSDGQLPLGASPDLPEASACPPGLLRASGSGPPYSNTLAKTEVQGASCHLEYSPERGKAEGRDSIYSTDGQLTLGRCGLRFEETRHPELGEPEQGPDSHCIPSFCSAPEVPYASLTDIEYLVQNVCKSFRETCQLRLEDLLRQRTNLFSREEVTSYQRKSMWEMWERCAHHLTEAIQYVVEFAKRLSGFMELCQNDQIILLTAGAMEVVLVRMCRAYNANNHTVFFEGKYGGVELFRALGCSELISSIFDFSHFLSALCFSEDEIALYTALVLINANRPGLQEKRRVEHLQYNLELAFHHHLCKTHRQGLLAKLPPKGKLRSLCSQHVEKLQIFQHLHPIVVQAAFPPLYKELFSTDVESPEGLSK
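Compounds are pin-transferred onto Drosophila Schneider cells expressing a copper-inducible Gal4–ROR gamma transactivation domain fusion. After 1 hr, copper sulfate is added to 700 uM final; luciferase is read 20 hr later.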
Sfp inh: inhibitors of Bacillus subtilis Sfp phosphopantetheinyl transferase; Biochemical Sfp PPTase activity, qHTS; Potency, µM, for inactives: largest response in the series, negative = inhibition, actives largely listed as inhibitors; AID 1490; actives 3.5% (n = 310,000);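 further: the enzyme is Sfp with the accession as filed and its product quenches rhodamine fluorescence; 0% = enzyme reaction without inhibitor and -100% = no enzyme wells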
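Fluorescence-quenching assay with 15 nM Sfp, 5 uM rhodamine-CoA and 12.5 uM BHQ-2-labelled ybbR peptide in pH 7.6 Hepes/MgCl2 buffer. Enzyme was pre-incubated with compound for 15 min at room temperature. Rate was taken from the 30-min fluorescence change (525/598 nm).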
PLK1 PBD block: blocks phosphopeptide binding to human PLK1 polo-box domain; Potency, µM, for the others: max response, negative = inhibition, usual class: inhibitors; actives 2.8% (n = 360,000); P53350; AID 720504; Plk1 PBD binding of FITC phosphopeptide, fluorescence polarization; further: series mostly up to about 57 µM; nearly all actives have a fitted effect of over 65% in size
Gal4-VP16 FLuc: inhibits Gal4-VP16 luciferase reporter, ROR gamma counter-screen; Potency, µM (doses to about 53.6 µM), for the others: at the top dose activity, negative = inhibition, usual class: inhibitors; Drosophila S2 Gal4-VP16 UAS-luciferase, luminescence, 20 h; actives 3.5% (n = 310,000);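 further: Gal4-VP16 expression switched on by copper sulfate through the metallothionein promoter; nearly all actives have a fitted effect of over 50% in size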
ALDH1A1 block: blocks purified human ALDH1A1 activity; P00352; Purified ALDH1A1, NADH fluorescence, propionaldehyde substrate; Potency, µM (top dose mostly 75.3 µM), for inactives: at the top dose activity, negative = inhibition, most hits filed as inhibitors; actives 7.3% (n = 220,000); AID 1030; active means well fitted inhibition curve with a large enough effect, not every such curve was filed as active; inconclusive means small, poorly fitted or top-dose-only effect, or another doubt; inactive means no such curve, though single readings can be large or run the other way;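 further: plate controls were no enzyme wells and a reference inhibitor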
An asterisk follows results filed as active; ? = inconclusive; / = no result shown; [ ] = another dose, or the depositor's remark. The list is not random: actives were taken first. Their share in the collection is about 12%. Unless noted, the call rests on the fitted dose curve; in most records, active means well fitted curve in the direction sought with a large enough effect; inconclusive means small, poorly fitted or top-dose-only effect, or another doubt; inactive means no such curve, though single readings can be large; an effect the other way counts as inactive or inconclusive. Unless noted, on the % scale 0 is the no-effect control and ±100 the full control effect; potency means the concentration at half of the fitted maximal effect.

SMILES	RORg inh	Sfp inh	PLK1 PBD block	Gal4-VP16 FLuc	ALDH1A1 block
COC(=O)[C@@]1(Cc2ccc(F)cc2)[C@H]2c3cc(C(=O)N(C)C)n(Cc4ccc(C(F)(F)F)nc4)c3C[C@H]2CN1C(=O)c1ccccc1	?	12.2%	/	4.5%	-1.2%
CCCC(C(=O)NC1CCCC1)N(C(=O)Cn1nnc(-c2ccc(C)o2)n1)C1CCCC1 (centres undefined)	-6.0%	?	-27.2%	-5.5%	25.1µM*
CN1CCN(S(=O)(=O)c2ccc(NC(=S)NC(=O)C(C)(C)C)cc2)CC1	-12.6%	-7.4%	-13.7%	-10.2%	31.6µM*
Cn1c(SCC(=O)c2ccc(-c3ccccc3)cc2)nnc1-c1ccco1	21.8%	2.0%	-4.3%	0.6%	10µM*
COc1ccc(CCC(=O)Nc2cc([N+](=O)[O-])ccc2OC)cc1	23.7%	-2.7%	-6.9%	6.8%	?
Cc1ccc(OCC(=O)N/N=C\c2cn(C)c3ccccc23)c([N+](=O)[O-])c1	11.2µM*	-18.4%	-6.5%	?	2.5%
CCCC[C@@H]1C[C@H]1C(NC(=O)c1ccco1)c1ccc(Cl)cc1 (some centres undefined)	37.8%	4.7%	/	2.4%	-7.2%
COc1ccc(C2CC(=O)N(CC(=O)NCC3CCCO3)c3ccccc3S2)cc1OC (centres undefined)	12.2%	13.5%	-8.3%	10.0%	4.3%
COc1ccc(N2C(=O)CC(NC3CCCCNC3=O)C2=O)cc1 (centres undefined)	-34.9%	3.8%	-7.5%	1.7%	20µM*
COc1cc(CN2CCNC(=O)C2CC(=O)N2CCc3ccccc3C2)cc(OC)c1 (centres undefined)	-8.1%	0.8%	-6.6%	3.7%	25.1µM*
O=C(OC(c1ccc(NS(=O)(=O)c2ccccc2)cc1)(C(F)(F)F)C(F)(F)F)c1ccccc1	14.1µM*	21.1%	-1.4%	?	-2.7%
O=S(=O)(NNc1ncc(C(F)(F)F)cc1Cl)c1ccccc1	/	/	-12.2%	/	/
O=C(/C=C/c1ccccc1)NC(=S)Nc1ccccc1C(=O)NC1CCCCC1	11.2µM*	-6.3%	-5.8%	?	2.6%
O=C(CCN1C(=O)C2C3C=CC(C3)C2C1=O)NCCc1ccccc1Cl (centres undefined)	13.0%	17.9%	-7.6%	2.0%	8.91µM*
CC1CC(C)(C)NC(=S)N1CCCC(=O)Nc1ccccc1F (centres undefined)	17.8µM*	7.4%	2.7%	-12.1%	2.3%
CCN1CCN(CC(=O)c2ccc(C)cc2)CC1	-12.2%	79.4µM*	2.6%	0.5%	/
N#CCCn1cc(/C=C2\NC(=S)N(c3ccccc3)C2=O)c(-c2ccc(F)cc2)n1	?	-11.4%	-15.0%	-24.6%[10 µM]	25.1µM*
CCC(=O)N[C@@H]1CCc2cccc(OC)c2C1	13.7%	-6.1%	/	1.2%	2.6%
N[C@@H](Cc1ccnnc1)C(=O)O	/	/	/	/	-1.2%[13.5 µM]
C/C(=N\NC(=O)Cc1ccccc1)c1ccc(Cl)s1	2.3%	6.0%	-3.9%	2.2%	/
Cc1cc(C(=O)Nc2ccccn2)no1	7.1%[0.365 µM]	15.9%	-1.3%	/	8.1%
O=C(NC(=S)N1CCCc2ccccc21)c1ccc(Br)cc1	-98.6%	44.7µM*	?	?	?
O=C(C=Cc1ccccc1)c1cc(Br)ccc1O	/	/	-22.5%	/	/
CCCCCCCCC(c1nc2ccccc2[nH]1)N1CCN=C1c1cc2ccccc2[nH]1 (centres undefined)	/	/	4.5%	/	/
COc1ccc(-n2c(-c3ccccc3)cc3c2CCCC3=O)cc1	?	-2.7%	-6.3%	-0.9%	15.8µM*
SMILES	RORg inh	Sfp inh	PLK1 PBD block	Gal4-VP16 FLuc	ALDH1A1 block
N#CC1=C(N)SC(N)=C(C#N)C1c1c(Cl)cccc1Cl	8.91µM*	7.08µM*	?	?	22.4µM*
COc1ccc(CN2CCNC(=O)C2CC(=O)N2CCc3ccccc3C2)c(OC)c1 (centres undefined)	-23.6%	5.6%	-18.3%	2.0%	-12.3%
COCCNC(=O)CSc1nc2cc3c(cc2c(=O)n1Cc1ccco1)OCO3	?	0.7%	0.1%	-10.5%	12.6µM*
CC(=O)Nc1ccc(S(=O)(=O)Oc2ccc(C(=S)N3CCC(O)CC3)cc2)cc1	?	56.2µM*	?	35.5µM*	3.6%
COC(=O)N1C(=O)[C@](Cc2ccccc2)(c2ccccc2)N1C(=O)OC	12.4%	-3.4%	15µM*	-2.9%	/
CN(C)CCOC(=O)c1ccc(N)cc1	/	/	/	/	-2.4%[13.5 µM]
Cc1[nH]c(=S)[nH]c(=O)c1CCCO	-13.1%	?	-1.8%	-14.5%	-3.4%
CCOc1cc(NC(=S)Nc2ccccc2OC)c(OCC)cc1NC(=O)c1ccccc1C	1.78µM*	7.7%	0.5%	2.24µM*	?
CCOCCc1nnc(NC(=O)C2CC(=O)N(CCc3ccc(F)cc3)C2)s1 (centres undefined)	-3.0%	-11.3%	-22.0%	1.7%	/
COCCNC(=O)CSc1nnc(NC(=O)C2CC(=O)N(c3ccccc3OC)C2)s1 (centres undefined)	-18.9%	50.1µM*	?	5.1%	/
O=C(Nc1ccc(F)cc1F)c1cccn1-c1ncc(C(F)(F)F)cc1Cl	24.8%	13.4%	-3.2%	-7.9%	-7.7%
O=[N+]([O-])c1cccnc1Oc1ccc(C2SCCS2)cc1	40.4%	-0.7%	3.8%	-9.6%	17.8µM*
CCOc1ccccc1NC(=O)Nc1ccc2c(c1)OCO2	53.2%	-3.9%	4.4%	4.4%	/
NNc1nc2ccc(F)cc2s1	?	-19.0%	-24.3%	?	?
COCCNC(=S)Nc1cccc2cnccc12	-1.7%	-15.7%	3.5%	-13.4%	-14.4%
CC(/C=C/c1ccccc1)=N\NC(N)=S	0.562µM*	-10.3%	?	2.24µM*	?
[O-][n+]1cccc(CO)c1	11.9%	1.4%	/	-2.6%	/
Cc1ccc(N=Cc2c(C)[nH]n(-c3nc4ccccc4[nH]3)c2=O)cc1	2.82µM*	4.2%	-1.4%	11.2µM*	-4.8%
S=C(NCc1cccnc1)NCc1cccnc1	7.8%	11.1%	-0.3%	-20.8%	16.9%
O=C(NCCN1CCCCC1)c1ccc(-n2c(=O)c(=O)[nH]c3ccccc32)cc1	/	/	/	/	-0.4%
OCC[C@@H]1C[C@H](O)[C@@H](O)[C@]2(OCc3ccc(CO)cc32)O1	/	/	-12.6%	/	/
COc1ccc(-n2c(COc3ccccc3)n[nH]c2=S)cc1	7.08µM*	1.6%	5.6%	-11.4%	/
NNC(=O)C=C1CCN(c2ncc(C(F)(F)F)cc2Cl)CC1	33.2%	-5.0%	-7.8%	-9.7%	15.8µM*
